Tests used:
Type in all cases: functional
[1] = biological target: Solute carrier family 2, facilitated glucose transporter member 1 (Homo sapiens) (UniProt P11166); assay: ST_JUDE_LEISH: Cytotoxicity at 2uM final concentration against transgenic Leishmania Mexicana promastigotes LmGLUT1 that are glucose transport deficient and complemented with the human glucose transporter GLUT1. Activity is measured by DNA content using SYBR green in vitro
[2] = biological target: Hexose transporter 1 (Plasmodium falciparum) (UniProt O97467); assay: ST_JUDE_LEISH: Cytotoxicity at 2uM final concentration against transgenic Leishmania Mexicana promastigotes LmPfHT that are glucose transport deficient and complemented with the Plasmodium falciparum hexose transporter. Activity is measured by DNA content using SYBR green in vitro
[3] = biological target: Glucose transporter (Leishmania mexicana) (UniProt O61059); assay: ST_JUDE_LEISH: Cytotoxicity at 2uM final concentration against transgenic Leishmania Mexicana promastigotes LmGT2 that are glucose transport deficient and complemented with the L. Mexicana glucose transporter 2. Activity is measured by DNA content using SYBR green in vitro

Solute carrier family 2, facilitated glucose transporter member 1 (Homo sapiens), sequence (P11166 whole entry): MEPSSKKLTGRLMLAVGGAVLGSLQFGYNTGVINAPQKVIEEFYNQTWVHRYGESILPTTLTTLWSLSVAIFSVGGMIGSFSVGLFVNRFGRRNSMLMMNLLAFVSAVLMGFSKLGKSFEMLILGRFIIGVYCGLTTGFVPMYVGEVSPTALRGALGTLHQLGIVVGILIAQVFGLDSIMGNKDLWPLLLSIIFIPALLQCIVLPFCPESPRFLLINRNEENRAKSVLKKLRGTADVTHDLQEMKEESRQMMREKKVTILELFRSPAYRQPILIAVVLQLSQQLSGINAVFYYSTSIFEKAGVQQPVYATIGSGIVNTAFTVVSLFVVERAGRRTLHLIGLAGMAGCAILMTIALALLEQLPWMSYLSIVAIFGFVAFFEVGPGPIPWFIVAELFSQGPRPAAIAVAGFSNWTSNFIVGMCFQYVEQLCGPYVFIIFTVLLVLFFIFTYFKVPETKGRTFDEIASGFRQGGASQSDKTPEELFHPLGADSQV

CCN(CC)CCNC(=O)c1ccc(NC(=O)c2oc3c(Cl)cccc3c2C)cc1
inhibition [1]: 12.1%
inhibition [2]: 8.3%
inhibition [3]: 7.44%

O=C(Nc1cccc(OC2CCN(Cc3ccsc3)CC2)c1)c1ccc(C(F)(F)F)cc1
inhibition [1]: 0.75%
inhibition [2]: -0.04%
inhibition [3]: -1.05%

CC(C)(C)SCC(O)Cn1c2ccc(Br)cc2c2cc(Br)ccc21 (stereo not given)
inhibition [1]: 2.07%
inhibition [2]: 0.65%
inhibition [3]: -0.28%

CN1CCN(C(C(=O)NCc2cc(Cl)cc(Cl)c2)c2ccc(Nc3cccc(C(F)(F)F)c3)cc2)CC1 (stereo not given)
inhibition [1]: 1%
inhibition [2]: -2.61%
inhibition [3]: -2.02%

CC(C)(CNC(=O)[C@@H]1CCCN(Cc2ccc(Cl)cc2)C1)c1nc(-c2ccc(Cl)c(O)c2)c(-c2ccncc2)[nH]1
inhibition [1]: -1.45%
inhibition [2]: 0.41%
inhibition [3]: 0.77%

CCN(CC)CCCC(C)Nc1ccnc2[nH]c3ccccc3c12 (stereo not given)
inhibition [1]: 6.4%
inhibition [2]: 6.62%
inhibition [3]: 4.63%

N#Cc1ccc2c(c1)CCN(CCC1CCC(NC(=O)c3cc4ccc(Br)cc4[nH]3)CC1)C2 (stereo not given)
inhibition [1]: 1.19%
inhibition [2]: 0.57%
inhibition [3]: 1.16%

CC(C)(C)c1cc([N+](=O)[O-])cc(C(=O)Nc2ccccc2C(F)(F)F)c1O
inhibition [1]: 0.47%
inhibition [2]: -0.82%
inhibition [3]: -1.86%

CCN(CC)CCOc1ccc(NC(=O)c2oc3ccccc3c2C=Cc2ccccc2)cc1
inhibition [1]: 4.92%
inhibition [2]: -0.45%
inhibition [3]: 0.81%

CC1CN(Cc2cccc(F)c2)CCN1c1ccc(NC(=O)c2ccc(F)cc2)cc1 (stereo not given)
inhibition [1]: 2.15%
inhibition [2]: 1.55%
inhibition [3]: 8.54%

CC(C)(C)CCN1CCC(CNC(=O)c2cc(-c3cccc(C(F)(F)F)c3)cs2)C1 (stereo not given)
inhibition [1]: 3.1%
inhibition [2]: 2.95%
inhibition [3]: -0.8%

COc1cc(C(=O)NC2CCc3ccccc32)cc(Cl)c1OC (stereo not given)
inhibition [1]: -4.04%
inhibition [2]: -0.96%
inhibition [3]: -0.41%

COc1ccc(CCn2c(=N)c(C(=O)NCc3ccc(C)cc3)cc3c(=O)n4ccccc4nc32)cc1
inhibition [1]: 3.94%
inhibition [2]: 3.72%
inhibition [3]: 3.95%

Cc1cccc2nc(-c3cccc(-c4ccc(NC(=O)CS(C)(=O)=O)cc4)c3)[nH]c12
inhibition [1]: -0.47%
inhibition [2]: 3.33%
inhibition [3]: 3.81%

Nc1nccc2ccc(-c3cccnc3)cc12
inhibition [1]: 3.94%
inhibition [2]: 5.14%
inhibition [3]: 4.83%

c1ccc(CNCCn2c(-c3ccc4c(c3)CCO4)nc3c(N4CCCC4)cccc32)cc1
inhibition [1]: 11.7%
inhibition [2]: 8.74%
inhibition [3]: 6.86%

OC(CNCc1ccccc1OCc1ccccc1)c1cc(C(F)(F)F)cc(C(F)(F)F)c1 (stereo not given)
inhibition [1]: 8.75%
inhibition [2]: 10.9%
inhibition [3]: 4.23%

NCc1ccc(CNCc2cccc(-c3ccc(-c4nc5ccccc5[nH]4)cc3)c2)cc1
inhibition [1]: 13.5%
inhibition [2]: 11.8%
inhibition [3]: 12.4%

CCOc1cc(C(=O)NCCc2ccc(Cl)c(Cl)c2)ccc1-c1nc2cc(Cl)ccc2[nH]1
inhibition [1]: 1.92%
inhibition [2]: 0.01%
inhibition [3]: 1.26%

Cc1cc(N2CCCN(C)CC2)nc(Nc2ccc(Cl)cc2)n1
inhibition [1]: 1.53%
inhibition [2]: 1.73%
inhibition [3]: 2.54%

O=C(N[C@H]1CCN(CCc2ccc(O[C@H]3CCNC3)c(Br)c2)C1)c1ccc(Cl)c(Cl)c1
inhibition [1]: 0.91%
inhibition [2]: 3%
inhibition [3]: 1.43%

COc1ccc2ncc(F)c(CCN3CCC4(CC3)COC(c3cc5c(cn3)OCCO5)=N4)c2n1
inhibition [1]: 10.3%
inhibition [2]: 7.42%
inhibition [3]: -0.24%

Cc1nc(N)nc(N)c1OCCCCOc1ccccc1
inhibition [1]: 3.87%
inhibition [2]: 2.98%
inhibition [3]: 2.4%

O=[N+]([O-])c1ccc(C=NNc2nc3ccccc3[nH]2)cc1
inhibition [1]: -0.91%
inhibition [2]: 0.53%
inhibition [3]: -0.44%

Cc1ccc(Cl)cc1N1CCN(CCCNC(=O)C2CCN(c3nc4ccccc4[nH]3)CC2)CC1
inhibition [1]: 4.49%
inhibition [2]: 5.2%
inhibition [3]: 5.6%

O=C(NCc1cccc(OC(F)(F)F)c1)c1cnc2c(c1)nc(-c1c[nH]c(-c3ccccc3)n1)n2CCc1c[nH]cn1
inhibition [1]: 2.3%
inhibition [2]: 2.34%
inhibition [3]: -2.01%

Nc1nc2c(c(=O)[nH]1)CN(S(=O)(=O)c1ccc(C(=O)N[C@@H](CCC(=O)O)C(=O)O)cc1)CC2
inhibition [1]: -3.01%
inhibition [2]: -2.13%
inhibition [3]: -1.12%

COc1ccc(C2C(C(=O)Nc3cc(C)ccc3OC)c3ccccc3C(=O)N2C)cc1 (stereo not given)
inhibition [1]: 5.62%
inhibition [2]: 5.84%
inhibition [3]: 1.74%

O=C(Nc1ccccc1)N(Cc1ccc(-c2cccc(CNCc3ccc4c(c3)OCO4)c2)cc1)C1CCN(Cc2ccccc2)CC1
inhibition [1]: -0.01%
inhibition [2]: 0.92%
inhibition [3]: 2.9%

Cc1cccc2nc(-c3cccc(-c4cccc(NC(=O)Cc5ccc[n+]([O-])c5)c4)c3)[nH]c12
inhibition [1]: 1.71%
inhibition [2]: 1.78%
inhibition [3]: 0.81%

C=CCN1C(=O)CN(S(=O)(=O)c2ccc(-n3nc(C)cc3C)cc2)C1=S
inhibition [1]: 3.32%
inhibition [2]: 3.89%
inhibition [3]: 2.49%

CCCCCCNC(=O)C(N)CCCC(N)C(=O)NCCCCCC (stereo not given)
inhibition [1]: 6.05%
inhibition [2]: 5.65%
inhibition [3]: 5.23%

N#Cc1ccc(CN2CCC(Oc3ccc(NC(=O)c4cccs4)cc3Cl)C2)cc1 (stereo not given)
inhibition [1]: -0.24%
inhibition [2]: 3.89%
inhibition [3]: -0.2%

O=C(NCC1CCC(C(=O)O)CC1)c1ccc(/C=C/C(=O)N2CCc3ccccc3C2c2ccc3c(c2)OCO3)cc1 (stereo not given)
inhibition [1]: -0.02%
inhibition [2]: 1.62%
inhibition [3]: 0.31%

COc1cc(CCNc2nc(NCc3cccc4ccccc34)nc(N3CCC(N)CC3)n2)ccc1O
inhibition [1]: 5.69%
inhibition [2]: 4.98%
inhibition [3]: 2.74%

O=c1cc(NCCCNCc2cc(Cl)cc(Cl)c2OCc2ccccc2)[nH]c2ccccc12
inhibition [1]: 5.54%
inhibition [2]: 2.83%
inhibition [3]: 4.41%

O=C(Nc1ccc(-c2cccc(-c3nc4ccccc4[nH]3)c2)cc1)Nc1ccsc1
inhibition [1]: -0.72%
inhibition [2]: 4.27%
inhibition [3]: -0.62%

CCN(CC)CCN(Cc1ccc(-c2ccc(C(F)(F)F)cc2)cc1)C(=O)Cn1c(CCc2cccc(F)c2F)nc(=O)c2cc(C)ccc21
inhibition [1]: 5.28%
inhibition [2]: 9.2%
inhibition [3]: 7.16%

COc1nc2c(CCN3CC[C@H](NCc4ccc5c(c4)NC(=O)CO5)[C@H](O)C3)c(Cl)cnc2cc1F
inhibition [1]: 6.64%
inhibition [2]: 7.74%
inhibition [3]: 4.24%

O=c1ccc2ccc(F)cc2n1CCN1CCC(NCc2ccc(-c3ccccn3)s2)CC1
inhibition [1]: 4.21%
inhibition [2]: 3.12%
inhibition [3]: -0.91%

O=C(NCCN1CCCC1)c1cccc(-c2ccc(-c3nc4cc(C(F)(F)F)ccc4[nH]3)cc2)c1
inhibition [1]: 1.29%
inhibition [2]: 0.34%
inhibition [3]: 0.32%

CCOC(=O)CCCCCNC[C@H](O)c1ccccc1
inhibition [1]: -1.32%
inhibition [2]: -0.8%
inhibition [3]: -2.14%

COc1cccc2c(NN=Cc3ccccc3Cl)cc(C)nc12
inhibition [1]: 48%
inhibition [2]: 63.1%
inhibition [3]: 21.7%

Cc1cc(=NN=Cc2cccc(F)c2)c2ccc(F)cc2[nH]1
inhibition [1]: 10.5%
inhibition [2]: 7.85%
inhibition [3]: 7.27%

COc1cc2nc(NCCCN3CCCCC3)nc(NCc3ccccc3)c2cc1OC
inhibition [1]: 2.96%
inhibition [2]: 4.73%
inhibition [3]: -0.35%

Cc1[nH]c2ccccc2c1C(=O)C(C)Sc1nnc(-c2ccccc2Br)[nH]1 (stereo not given)
inhibition [1]: 0.54%
inhibition [2]: 2.81%
inhibition [3]: 0.86%

COc1ccc2nccc(NC(=O)N3CCC(NCc4cc5c(F)ccc(F)c5[nH]4)CC3)c2n1
inhibition [1]: 16.9%
inhibition [2]: 19.2%
inhibition [3]: 22.6%

Cc1nc(-c2cccc(Nc3nccc(NCC(O)c4cccc(F)c4)n3)c2)cs1 (stereo not given)
inhibition [1]: -0.89%
inhibition [2]: -0.36%
inhibition [3]: -3.57%

O=C(Nc1ccc(-c2cccc(-c3nc4cc(F)ccc4[nH]3)c2)cc1)Nc1ccsc1
inhibition [1]: 5.02%
inhibition [2]: 6.71%
inhibition [3]: 0.78%

CCCC1(NC[C@@H](O)[C@H](Cc2ccccc2)NC(=O)c2cc(NCC)cc(N3CCCCS3(=O)=O)c2)CCC1
inhibition [1]: 4.81%
inhibition [2]: 2.33%
inhibition [3]: 2.83%

COc1ccc(OCCCN2CCN(CC(c3ccc(F)cc3)N3CCN(C(C)C)CC3)CC2)c2ccccc12 (stereo not given)
inhibition [1]: 5.57%
inhibition [2]: 5.69%
inhibition [3]: 5.07%

COc1ccc2nccc(NC(=O)N3CCC(NCc4cc5ccccc5[nH]4)CC3)c2n1
inhibition [1]: 13.2%
inhibition [2]: 16.9%
inhibition [3]: 2.89%

COc1ccc(C(F)(F)F)cc1N1CCN(CCCCNC(=O)c2ccc(NC(=O)c3ccc(Cl)cc3)cc2)CC1
inhibition [1]: 0.14%
inhibition [2]: 1.22%
inhibition [3]: -0.38%

CCCCCN1CCC(CNS(=O)(=O)c2ccc(C(=O)Nc3cccc(C(F)(F)F)c3)cc2)CC1
inhibition [1]: 0.47%
inhibition [2]: 0.02%
inhibition [3]: -0.33%

CN(C)Cc1ccc(O)c(-c2ccc(C(C)(C)C)cc2)n1
inhibition [1]: -0.79%
inhibition [2]: 0.1%
inhibition [3]: 2.74%

Cn1cncc1-c1ccc2ncnc(Nc3ccc4c(cnn4Cc4ccccc4)c3)c2c1
inhibition [1]: 1.39%
inhibition [2]: 2.21%
inhibition [3]: 1.22%

O=C(Nc1cccc(CN2CCCN(Cc3ccsc3)CC2)c1)c1ccc(Cl)c(Cl)c1
inhibition [1]: 4.04%
inhibition [2]: 2.57%
inhibition [3]: -2.87%

O=C(CN1C(=O)CC1S(=O)(=O)Cc1ccco1)NCCCCCCc1ccc(F)cc1 (stereo not given)
inhibition [1]: -0.99%
inhibition [2]: 1.25%
inhibition [3]: 0.24%

COc1cccc(NC(=O)Cn2c(C)c(C#N)c3ccccc32)c1
inhibition [1]: 3.53%
inhibition [2]: 5%
inhibition [3]: 3.36%

CCCCCc1ccc(NC(=O)Nc2ccc(Cn3ncc(N4CCCNCC4)c(Cl)c3=O)cc2)cc1
inhibition [1]: -1.1%
inhibition [2]: -1.27%
inhibition [3]: 0.47%

Cc1cccc2nc(-c3ccc(-c4ccc(NC(=O)NC5CC5c5ccccc5)cc4)cc3)[nH]c12 (stereo not given)
inhibition [1]: 0.9%
inhibition [2]: -1.52%
inhibition [3]: 4.78%

C[C@@H]1CN(C(c2cccc(O)c2)c2cccc(C(=O)N(C)c3cccc(F)c3)c2)[C@@H](C)CN1C(c1cccc(O)c1)c1cccc(C(=O)N(C)c2cccc(F)c2)c1 (stereo not given in full)
inhibition [1]: 3.79%
inhibition [2]: 2.73%
inhibition [3]: 2.45%

CCCCc1cc(NCC)nc(Nc2ccc(OC)cc2)n1
inhibition [1]: 20.3%
inhibition [2]: 10.1%
inhibition [3]: 5.43%

O=C(Nc1ccc(Cl)c(Cl)c1)Nc1ccc2nccc(N3CCN(Cc4ccccc4)CC3)c2c1
inhibition [1]: 3.7%
inhibition [2]: 0.94%
inhibition [3]: 3.64%

CCN1CCN(c2cc(C)c3cc(NC(=O)c4ccc(OC)c(OC)c4)ccc3n2)CC1
inhibition [1]: 0.58%
inhibition [2]: 0.53%
inhibition [3]: 0.24%

COc1ccccc1CCNc1nc(C)cc(N[C@@H](Cc2ccccc2)C(=O)NCCOc2ccccc2)n1
inhibition [1]: 1.72%
inhibition [2]: 1.1%
inhibition [3]: -2.09%

O=C(N[C@@H](Cc1ccccc1)[C@H](O)CNCCC(F)(F)F)c1cccc(CCC2CC2)c1
inhibition [1]: 0.82%
inhibition [2]: 1.82%
inhibition [3]: 2.39%

O=C(Nc1cccc(CN2CCCN(CCc3ccccc3)CC2)c1)c1cc2ccccc2s1
inhibition [1]: -1.04%
inhibition [2]: -1.82%
inhibition [3]: 1.52%

O=C(NCC1CC1)C1Cc2c([nH]c3ccc(Br)cc23)C2(CCN(CCc3ccccc3)CC2)N1 (stereo not given)
inhibition [1]: 1.43%
inhibition [2]: -0.28%
inhibition [3]: 1.33%

Cc1nc2cc(/C=C/C(=O)NC3CCC(CCN4CCc5ccc(C#N)cc5CC4)CC3)ccc2[nH]1 (stereo not given)
inhibition [1]: 3.09%
inhibition [2]: 2.24%
inhibition [3]: 3.19%
